Results reported in PubChem BioAssay (EPA / NIEHS).
The source made the active and inactive calls. The calls were made as follows: active = hit-call score of the fitted dose curve at least 0.9, where 1 is the maximum; inactive = score below 0.9.

What was measured:
Conditions in all cases: mRNA level, 48 h; actives raise or lower the signal
[1] = read-out: ABC Transporter (ABCB1), ABCB1 (gene 5243); test: LTEA_HepaRG_ABCB1: Life Technologies and Expression Analysis (LTEA) Assay for ABC Transporter (ABCB1) using HepaRG (AID 2283460)
Procedure, shortened: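 HepaRG cells exposed in duplicate for 48 h in serum-free induction medium to eight half-log concentrations up to 100 uM in 0.5% DMSO. ABCB1 mRNA quantified by qRT-PCR, normalised to ACTB, GAPDH and POLR2A; fitted bidirectionally versus DMSO.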

[2] = read-out: growth arrest and DNA damage 45 (GADD45B), GADD45B (gene 4616); test: LTEA_HepaRG_GADD45B: Life Technologies and Expression Analysis (LTEA) Assay for growth arrest and DNA damage 45 (GADD45B) using HepaRG (AID 2283461)
Procedure, shortened: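 Differentiated human HepaRG cells in serum-free induction medium exposed 48 h in duplicate to eight concentrations, top 100 uM, half-log steps, 0.5% DMSO. GADD45B mRNA by TaqMan qRT-PCR, normalized to ACTB, GAPDH, POLR2A; bidirectional fit versus DMSO.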

[3] = read-out: ABC Transporter (ABCC3), ABCC3 (gene 8714); test: LTEA_HepaRG_ABCC3: Life Technologies and Expression Analysis (LTEA) Assay for ABC Transporter (ABCC3) using HepaRG (AID 2283462)
Procedure, shortened: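 Differentiated human HepaRG cells exposed 48 h in serum-free induction medium, 0.5% DMSO vehicle, 8-point half-log series to 100 uM in duplicate. ABCC3 mRNA by qRT-PCR, normalised to ACTB, GAPDH, POLR2A; bidirectional fit vs DMSO.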

[4] = read-out: ABC Transporter (ABCB11), ABCB11 (gene 8647); test: LTEA_HepaRG_ABCB11: Life Technologies and Expression Analysis (LTEA) Assay for ABC Transporter (ABCB11) using HepaRG (AID 2283463)
Procedure, shortened: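 Differentiated human HepaRG cells in serum-free induction medium, dosed in duplicate for 48 h. Eight-point half-log series from 100 uM in 0.5% DMSO; ABCB11 mRNA by qRT-PCR, normalized to ACTB, GAPDH, POLR2A, fitted bidirectionally versus DMSO.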

[5] = read-out: ABC Transporter (ABCC2), ABCC2 (gene 1244); test: LTEA_HepaRG_ABCC2: Life Technologies and Expression Analysis (LTEA) Assay for ABC Transporter (ABCC2) using HepaRG (AID 2283464)
Procedure, shortened: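 Differentiated HepaRG cells in serum-free induction medium exposed 48 h to eight half-log concentrations up to 100 uM, 0.5% DMSO, in duplicate. ABCC2 mRNA measured by qRT-PCR (TaqMan, Fluidigm), normalized to ACTB, GAPDH and POLR2A. Fitted in both directions against DMSO.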

[6] = read-out: Broad substrate specificity ATP-binding cassette transporter ABCG2 (Homo sapiens) (UniProt Q9UNQ0); test: LTEA_HepaRG_ABCG2: Life Technologies and Expression Analysis (LTEA) Assay for ABC Transporter (ABCG2) using HepaRG (AID 2283465)
Procedure, shortened: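 Differentiated HepaRG cells were exposed for 48 h in serum-free induction medium to 8 half-log concentrations, top 100 uM, in 0.5% DMSO. ABCG2 mRNA was measured by qRT-PCR, normalized to ACTB, GAPDH and POLR2A, with bidirectional fitting versus DMSO.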

[7] = read-out: ATP-citrate lyase (ACLY), ACLY (gene 47); test: LTEA_HepaRG_ACLY: Life Technologies and Expression Analysis (LTEA) Assay for ATP-citrate lyase (ACLY) using HepaRG (AID 2283466)
Procedure, shortened: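 Differentiated HepaRG cells exposed 48 h in serum-free induction medium to eight half-log concentrations up to 100 uM in 0.5% DMSO, duplicates. Transcript measured by Fluidigm TaqMan qRT-PCR, normalized to ACTB, GAPDH, POLR2A; bidirectional fit versus DMSO.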

[8] = read-out: Peroxisomal acyl-coenzyme A oxidase 1 (ACOX1) gene, ACOX1 (gene 51); test: LTEA_HepaRG_ACOX1: Life Technologies and Expression Analysis (LTEA) Assay for Peroxisomal acyl-coenzyme A oxidase 1 (ACOX1) gene using HepaRG (AID 2283467)
Procedure, shortened: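 HepaRG cells, plated 48 h then switched to serum-free induction medium, were exposed in duplicate for 48 h to 8-point half-log concentrations up to 100 uM in 0.5% DMSO. ACOX1 mRNA was measured by qRT-PCR, normalized to ACTB/GAPDH/POLR2A, and fitted bidirectionally versus DMSO.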

[9] = read-out: Alkaline Phosphatase, Placental (ALPP) gene, ALPP (gene 250); test: LTEA_HepaRG_ALPP: Life Technologies and Expression Analysis (LTEA) Assay for Alkaline Phosphatase, Placental (ALPP) gene using HepaRG (AID 2283468)
Procedure, shortened: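 HepaRG cells plated 48 h, then exposed in duplicate for 48 h in serum-free induction medium to 8-point half-log series from 100 uM in 0.5% DMSO. ALPP mRNA by TaqMan qRT-PCR, normalized to ACTB/GAPDH/POLR2A; bidirectional fit versus DMSO.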

[10] = read-out: Bcl-2 (BAD) gene, BAD (gene 572); test: LTEA_HepaRG_BAD: Life Technologies and Expression Analysis (LTEA) Assay for Bcl-2 (BAD) gene using HepaRG (AID 2283469)
Procedure, shortened: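 Differentiated HepaRG cells were exposed in duplicate in 0.5% DMSO for 48 h to eight-point half-log concentrations up to 100 uM. BAD mRNA was measured by Fluidigm TaqMan qRT-PCR, normalized to ACTB, GAPDH and POLR2A, and fitted bidirectionally against DMSO.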

[11] = read-out: Bcl-2 (BAX) gene, BAX (gene 581); test: LTEA_HepaRG_BAX: Life Technologies and Expression Analysis (LTEA) Assay for Bcl-2 (BAX) gene using HepaRG (AID 2283470)
Procedure, shortened: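 HepaRG (human liver), 48 h exposure, duplicate wells. 8-pt curve, half-log from 100 uM, 0.5% DMSO. BAX transcript by TaqMan qRT-PCR; ACTB/GAPDH/POLR2A normalization; gain or loss vs DMSO baseline.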

[12] = read-out: adenosine kinase (ADK) gene, ADK (gene 132); test: LTEA_HepaRG_ADK: Life Technologies and Expression Analysis (LTEA) Assay for adenosine kinase (ADK) gene using HepaRG (AID 2283471)
Procedure, shortened: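 Differentiated HepaRG cells dosed 48 h in serum-free induction medium, 0.5% DMSO vehicle, eight half-log concentrations from 100 uM, in duplicate. ADK mRNA by TaqMan qRT-PCR normalised to ACTB, GAPDH, POLR2A; bidirectional fit versus DMSO.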

[13] = read-out: Alpha-fetoprotein (AFP) gene, AFP (gene 174); test: LTEA_HepaRG_AFP: Life Technologies and Expression Analysis (LTEA) Assay for Alpha-fetoprotein (AFP) gene using HepaRG (AID 2283472)
Procedure, shortened: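 HepaRG, single lot; 48 h post-plating -> serum-free induction medium; cpd 8-pt, 100 uM top, half-log, 0.5% DMSO, duplicate, 48 h. RNA -> qRT-PCR AFP, norm ACTB/GAPDH/POLR2A. Bidirectional fit vs DMSO.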

BCL2L11 (gene 10018) = test: LTEA_HepaRG_BCL2L11: Life Technologies and Expression Analysis (LTEA) Assay for Bcl-2 (BCL2L11) gene using HepaRG (AID 2283473)
Procedure, shortened: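 Differentiated human HepaRG cells were exposed 48 h in serum-free induction medium to eight half-log concentrations up to 100 uM in 0.5% DMSO, in duplicate. BCL2L11 mRNA was quantified by TaqMan qRT-PCR, normalized to ACTB, GAPDH and POLR2A; induction or repression fitted versus DMSO.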

[14] = read-out: Apolipoprotein A-V (APOA5) gene, APOA5 (gene 116519); test: LTEA_HepaRG_APOA5: Life Technologies and Expression Analysis (LTEA) Assay for Apolipoprotein A-V (APOA5) gene using HepaRG (AID 2283474)
Procedure, shortened: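 Differentiated HepaRG cells in serum-free induction medium, exposed 48 h in duplicate to eight half-log concentrations topping at 100 uM (0.5% DMSO). APOA5 mRNA by Fluidigm TaqMan qRT-PCR, normalized to ACTB, GAPDH and POLR2A; bidirectional fit versus DMSO.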

[15] = read-out: Apoptosis regulator Bcl-2 (Homo sapiens) (UniProt P10415); test: LTEA_HepaRG_BCL2: Life Technologies and Expression Analysis (LTEA) Assay for Bcl-2 gene using HepaRG (AID 2283475)
Procedure, shortened: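 HepaRG, plated 48 h then switched to serum-free induction medium; dosed 48 h, 8 conc. (max 100 uM, half-log steps), duplicate, 0.5% DMSO. Lysis in RLT, RNA isolated, TaqMan qRT-PCR for BCL2; ACTB/GAPDH/POLR2A normalisation; bidirectional fit vs DMSO.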

[16] = read-out: Bcl-2 (BID) gene, BID (gene 637); test: LTEA_HepaRG_BID: Life Technologies and Expression Analysis (LTEA) Assay for Bcl-2 (BID) gene using HepaRG (AID 2283476)
Procedure, shortened: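 Transcript levels of BID, measured by qRT-PCR and normalized to three housekeeping genes, were fitted bidirectionally against DMSO controls. Cells were HepaRG, dosed 48 h at up to 100 uM.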

Caspase-3 (Homo sapiens) = Caspase-3 (Homo sapiens) (UniProt P42574); test: LTEA_HepaRG_CASP3: Life Technologies and Expression Analysis (LTEA) Assay for cysteine-aspartic acid protease (CASP3) using HepaRG (AID 2283477)
Sequence of Caspase-3 (Homo sapiens) (P42574 whole entry, looked up): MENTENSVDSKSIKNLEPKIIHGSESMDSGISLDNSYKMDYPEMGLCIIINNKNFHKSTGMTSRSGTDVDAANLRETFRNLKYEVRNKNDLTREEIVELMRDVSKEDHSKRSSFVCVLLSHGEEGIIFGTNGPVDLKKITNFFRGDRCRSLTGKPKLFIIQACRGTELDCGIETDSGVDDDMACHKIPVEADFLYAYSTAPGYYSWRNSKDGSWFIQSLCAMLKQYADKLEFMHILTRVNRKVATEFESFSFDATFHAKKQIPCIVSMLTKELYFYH
Procedure, shortened: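 Differentiated HepaRG cells, plated 48 h, were treated in duplicate in serum-free induction medium for 48 h with eight half-log concentrations up to 100 uM in 0.5% DMSO. CASP3 mRNA measured by qRT-PCR, normalized to ACTB, GAPDH, POLR2A.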

[17] = read-out: Cytochrome P450 (CYP24A1), CYP24A1 (gene 1591); test: LTEA_HepaRG_CYP24A1: Life Technologies and Expression Analysis (LTEA) Assay for Cytochrome P450 (CYP24A1) using HepaRG (AID 2283478)
Procedure, shortened: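 HepaRG cells plated 48 h, then exposed in duplicate in serum-free induction medium for 48 h to 8-point half-log series from 100 uM in 0.5% DMSO. CYP24A1 mRNA by Fluidigm qRT-PCR, normalized to ACTB, GAPDH, POLR2A; bidirectional fit versus DMSO.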

[18] = read-out: Cytochrome P450 (CYP1A2), CYP1A2 (gene 1544); test: LTEA_HepaRG_CYP1A2: Life Technologies and Expression Analysis (LTEA) Assay for Cytochrome P450 (CYP1A2) using HepaRG (AID 2283479)
Procedure, shortened: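 Differentiated human HepaRG cells in serum-free induction medium exposed 48 hours in duplicate to 8 half-log concentrations from 100 uM, 0.5% DMSO. CYP1A2 mRNA quantified by qRT-PCR, normalized to ACTB, GAPDH and POLR2A; bidirectional fitting versus DMSO.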

Measured: AC50

Sequence of Broad substrate specificity ATP-binding cassette transporter ABCG2 (Homo sapiens) (Q9UNQ0 whole entry, looked up): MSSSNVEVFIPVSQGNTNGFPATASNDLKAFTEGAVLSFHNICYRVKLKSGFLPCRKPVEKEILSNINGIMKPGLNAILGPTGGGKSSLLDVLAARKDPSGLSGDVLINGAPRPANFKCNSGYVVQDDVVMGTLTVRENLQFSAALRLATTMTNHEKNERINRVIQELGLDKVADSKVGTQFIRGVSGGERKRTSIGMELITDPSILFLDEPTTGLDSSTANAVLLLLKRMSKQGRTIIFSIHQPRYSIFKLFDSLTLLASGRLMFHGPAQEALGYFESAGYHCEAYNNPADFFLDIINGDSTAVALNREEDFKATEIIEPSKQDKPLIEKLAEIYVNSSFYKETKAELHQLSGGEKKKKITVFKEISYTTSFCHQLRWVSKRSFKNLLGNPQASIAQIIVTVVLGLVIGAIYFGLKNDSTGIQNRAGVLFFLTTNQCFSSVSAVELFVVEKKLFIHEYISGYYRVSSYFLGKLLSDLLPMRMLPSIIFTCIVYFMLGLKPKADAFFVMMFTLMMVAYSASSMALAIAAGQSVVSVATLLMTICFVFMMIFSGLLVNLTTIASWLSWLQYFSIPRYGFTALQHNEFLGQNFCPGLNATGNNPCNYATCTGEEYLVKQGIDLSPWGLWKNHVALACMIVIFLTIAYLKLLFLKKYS
Sequence of Apoptosis regulator Bcl-2 (Homo sapiens) (P10415 whole entry, looked up): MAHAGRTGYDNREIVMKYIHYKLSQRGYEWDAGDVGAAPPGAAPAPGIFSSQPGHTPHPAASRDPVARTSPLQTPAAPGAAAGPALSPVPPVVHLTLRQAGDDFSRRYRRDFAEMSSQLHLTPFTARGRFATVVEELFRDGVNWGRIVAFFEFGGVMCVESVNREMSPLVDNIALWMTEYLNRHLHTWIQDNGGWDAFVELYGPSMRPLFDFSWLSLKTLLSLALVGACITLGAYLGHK

CS(=O)(=O)c1ccc(C(=O)C2C(=O)CCCC2=O)c([N+](=O)[O-])c1
active: [18] 18.4 µM
inactive: all other assays above

COC(=O)N(C(=O)N1CO[C@@]2(C(=O)OC)Cc3cc(Cl)ccc3C2=N1)c1ccc(OC(F)(F)F)cc1
active: [2] 8.78 µM | [4] 40 µM | [8] 40 µM | [13] 40 µM | BCL2L11 (gene 10018) 12.7 µM | [18] 10.4 µM
inactive: all other assays above

CC(C)C1(C)N=C(c2ncccc2C(=O)O)NC1=O (stereo not given)
inactive: all assays above

COCc1cnc(C2=NC(C)(C(C)C)C(=O)N2)c(C(=O)O)c1 (stereo not given)
inactive: all assays above

CCOc1nc(C(Cl)(Cl)Cl)ns1
active: [1] 1.05 µM | [2] 1.23 µM | [4] 1.08 µM | [6] 1.29 µM | [7] 23.8 µM | [8] 1.11 µM | [9] 2.14 µM | [10] 1.3 µM | [11] 1.39 µM | [12] 1.06 µM | [13] 1.77 µM | BCL2L11 (gene 10018) 0.862 µM | [14] 1.44 µM | [15] 1.51 µM | [16] 1.33 µM | Caspase-3 (Homo sapiens) 1.05 µM | [17] 1.93 µM | [18] 0.939 µM
inactive: [3] | [5]

CC(C)(C)C(=O)C(Oc1ccc(Cl)cc1)n1cncn1 (stereo not given)
active: [1] 7.7 µM | [5] 16.8 µM | [7] 66.5 µM
inactive: all other assays above

O=P(O)(O)CCCl
inactive: all assays above

C=CCOC(=O)C(C)(C)OC(=O)c1cc(-n2c(=O)cc(C(F)(F)F)n(C)c2=O)ccc1Cl
inactive: all assays above

OC(c1ccc(Cl)cc1)(c1ccc(Cl)cc1)C(Cl)(Cl)Cl
active: [4] 72.4 µM | [6] 50 µM | [8] 50 µM | [10] 70.1 µM | [11] 78.2 µM | [12] 74 µM | [14] 4.05 µM | [15] 86.4 µM | [16] 85 µM | Caspase-3 (Homo sapiens) 50 µM
inactive: [1] | [2] | [3] | [5] | [7] | [9] | [13] | BCL2L11 (gene 10018) | [17] | [18]

COC(=O)c1c(C(F)F)nc(C(F)(F)F)c(C2=NCCS2)c1CC(C)C
active: [5] 50 µM | [18] 50 µM
inactive: all other assays above

Cc1cnc(C2=NC(C)(C(C)C)C(=O)N2)c(C(=O)O)c1 (stereo not given)
inactive: all assays above

CCC(C)n1c(=O)[nH]c(C)c(Br)c1=O (stereo not given)
active: [2] 28.5 µM | [4] 30 µM | [8] 21.6 µM | [13] 35.5 µM | BCL2L11 (gene 10018) 20.7 µM | [18] 8.92 µM
inactive: all other assays above

Cc1ccc(N=CN(C)C=Nc2ccc(C)cc2C)c(C)c1
active: [18] 51.6 µM
inactive: all other assays above
